Laboratory results as given in PubChem BioAssay.

Assays:
[1] = biological target: Tumor necrosis factor receptor superfamily member 10B (Homo sapiens) (UniProt O14763); test: caspase-8 TRAIL sensitization, hit retest, confirmation, cell-based, NB7+caspase-8, with/without TRAIL, luminescence panel (AID 651596); conditions: NB7 neuroblastoma + caspase-8, TRAIL sensitization, luminescence viability, with TRAIL, mean of runs, at 10 µM, stronger effect = higher value
[2] = as above; conditions: NB7 neuroblastoma + caspase-8, without TRAIL, luminescence viability, without TRAIL, mean of runs, at 10 µM

Chain of Tumor necrosis factor receptor superfamily member 10B (Homo sapiens) (O14763 whole entry, looked up): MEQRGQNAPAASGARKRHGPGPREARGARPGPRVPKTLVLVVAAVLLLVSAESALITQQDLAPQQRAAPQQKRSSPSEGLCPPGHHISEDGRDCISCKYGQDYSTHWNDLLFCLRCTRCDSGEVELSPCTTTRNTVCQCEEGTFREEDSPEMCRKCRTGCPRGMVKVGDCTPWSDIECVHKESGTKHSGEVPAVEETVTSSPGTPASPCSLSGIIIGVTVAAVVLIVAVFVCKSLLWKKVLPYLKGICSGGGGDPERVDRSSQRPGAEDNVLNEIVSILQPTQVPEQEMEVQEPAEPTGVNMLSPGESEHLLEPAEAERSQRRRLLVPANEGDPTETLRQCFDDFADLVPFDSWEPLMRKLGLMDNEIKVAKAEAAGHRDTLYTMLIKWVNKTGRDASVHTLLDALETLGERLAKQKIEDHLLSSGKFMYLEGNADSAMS

SMILES | activity [1] | activity [2]
O=C(Nc1cccc(O)c1)c1noc2c1CCc1ccccc1-2 | 76.6% | 67.1%
Cc1cnc(NC(=O)COc2ccccc2Cl)s1 | 83% | 82.7%
CCOc1ccc(OCC(=O)Nc2cccc(S(=O)(=O)NC3=NCCC3)c2)cc1 | 68.9% | 64.6%
CCOc1ccc(-c2nc(-c3cccnc3)no2)cc1 | 53.3% | 51.5%
CCOc1cccc2sc(N(CCCN(C)C)C(=O)c3ccc(S(=O)(=O)N4CCc5ccccc5C4)cc3)nc12 | 55.9% | 73.7%
CCC(=O)c1ccc(OCC(=O)OCC(=O)N2CCCc3ccccc32)cc1 | -9.15% | -14.8%
CC1(C)N=C(N)N=C(N)N1CCCCc1ccccc1 | 63.6% | 68.3%
CCOC(=O)C1=C(C)OC(=Cc2ccc(OC)cc2)C1=O | 70.6% | 70%
COc1cc(OC)cc(-c2cc3ccc(F)cc3cn2)c1 | 65.9% | 60.2%
Cc1ccccc1-c1nnc(-c2cccc3ccccc23)o1 | 47% | 32.4%
COc1ccc(N2Cc3ccc(OC)c(OC)c3C2=O)cc1 | 40.6% | 37.8%
C(=N\NC1=Nc2cccc3cccc1c23)/c1ccccc1 | 34.3% | 14.2%
CSc1ncccc1C(=O)OCC(=O)c1cc(C)n(CC2CCCO2)c1C (configuration not stated) | 44% | 23.6%
COc1ccc2nc(NN=C(C)c3ccccn3)cc(C)c2c1 | 74% | 80.1%
N/C(CCS(=O)(=O)c1ccc(Cl)cc1)=N\OC(=O)c1ccc(Cl)cc1 | 98.2% | 93.3%
CC(C)(C)c1ccc(-c2nc3cc(N)ccc3o2)cc1 | 81.9% | 80.5%

SMILES | activity [1] | activity [2]
O=C(Nc1nc(=O)c2ccccc2s1)c1ccc(F)cc1 | 64.8% | 72.2%
CCN1CCN(Cc2ccc(NC(=O)c3cc(NC(=O)C(=O)c4c[nH]c5ccccc45)cc(OC)c3)cc2C(F)(F)F)CC1 | 82.2% | 77.7%
Cc1ccccc1NC(=O)Cc1nc(COC(=O)c2ccc(S(C)(=O)=O)c([N+](=O)[O-])c2)cs1 | 80.5% | 93.9%
COc1ccc2c(c1OC)C(=O)OC2Nc1nc(-c2ccc(-c3ccccc3)cc2)cs1 (configuration not stated) | 47.4% | 49.4%
c1ccc2[nH]c(-c3ccc4c(c3)OCO4)nc2c1 | 77.4% | 79.3%
CC(C)(C)NC(=O)C(c1ccncc1)n1c(-c2ccc(C(F)(F)F)cc2)nc2ccccc21 (configuration not stated) | 74.4% | 85.8%
CCOC(=O)c1cnc2c(-c3ccccc3)cnn2c1C | 50% | 35.7%
CC1=NN(c2nc(N)nc(/C(C#N)=C/c3ccc([N+](=O)[O-])o3)n2)C(C)(C)C1 | 58.1% | 98.6%
Cc1ccc(CS(=O)(=O)c2ncc(Cl)c(C(=O)Nc3nnc(C(C)C)s3)n2)cc1 | 67.5% | 59.3%
COn1c(SCc2ccc(C)cc2C)nc2ccccc2c1=O | 69.7% | 35.5%
CCOc1ccc2nc(-c3ccccc3)[nH]c2c1 | 81.2% | 76%
Cn1cnc([N+](=O)[O-])c1Sc1nc(N)nc2c1ncn2C1OC(CO)C(O)C1O (configuration not stated) | 66.8% | 75.4%
COc1ccc(C2CC(c3cccs3)=NN2C(=O)CCl)cc1OC (configuration not stated) | 98.7% | 98.7%
NC(=O)c1ccsc1NC(=O)c1ccc2c(c1)CCCC2 | 89.5% | 86.7%
CC(=C/c1ccccc1)/C=N/NC(=O)c1ccccn1 | 87.2% | 85.2%
